Reference: PubChem BioAssay AID652115 (Broad Institute, 2013)
In all, about 330,000 compounds went through this assay and about 3,800 (1.2%) were called active. Rule as the data show it: active = inhibition above about 15%; inconclusive = no clear call, values can overlap the other calls; inactive = below that. This excerpt belongs to a sample that is enriched for actives.

What follows are compounds tested against NAD-dependent protein deacylase sirtuin-5, mitochondrial (Homo sapiens) (UniProt Q9NXA8) (assay: blockers of sirtuin-5 deacylase activity – biochemical, fluorescence imaging, single point, set 5, primary screen (AID 652115)). Conditions: Purified SirT5, succinyl-peptide AMC, trypsin-coupled fluorescence; at 15 µM; stronger effect = higher value.
NAD-dependent protein deacylase sirtuin-5, mitochondrial (Homo sapiens), sequence (Q9NXA8 whole entry, looked up): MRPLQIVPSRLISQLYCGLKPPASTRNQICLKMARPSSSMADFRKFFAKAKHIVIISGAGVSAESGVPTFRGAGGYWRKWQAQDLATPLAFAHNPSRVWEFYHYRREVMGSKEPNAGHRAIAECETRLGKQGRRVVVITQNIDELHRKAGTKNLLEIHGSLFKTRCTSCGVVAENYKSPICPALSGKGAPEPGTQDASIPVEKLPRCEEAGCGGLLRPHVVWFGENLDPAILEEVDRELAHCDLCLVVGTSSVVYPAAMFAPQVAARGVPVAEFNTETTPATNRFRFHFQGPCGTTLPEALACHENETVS

inhibition, active:
O=C(N/N=C/c1ccco1)c1csc2c1CCCC2 15.8%, C[C@H](CO)N1C[C@H](C)[C@H](CN(C)Cc2ccc(C(F)(F)F)cc2)Oc2ccc(NS(C)(=O)=O)cc2C1=O 21.5%, CCCC#Cc1ccc([C@H]2[C@@H](CO)N3CCCCN(S(=O)(=O)Cc4ccccc4)C[C@H]23)cc1 37.3%, COc1cccc(S(=O)(=O)N(C)C[C@@H]2Oc3cc(C4=CCCCC4)ccc3S(=O)(=O)N([C@H](C)CO)C[C@H]2C)c1 37.3%, CN1c2ccc(-c3ccccc3)cc2[C@H]2[C@H](CCN2C(=O)Cc2ccccn2)[C@H]1CO 21.9%, C[C@@H]1CN([C@H](C)CO)C(=O)c2cccc(NC(=O)c3cnccn3)c2O[C@@H]1CN(C)Cc1ccc(C(=O)Nc2ccccc2N)cc1 15.1%, C[C@@H]1CN([C@H](C)CO)C(=O)Cc2cc(NC(=O)Nc3ccc(F)cc3)ccc2O[C@@H]1CN(C)Cc1ccc2c(c1)OCO2 32.7%, C[C@@H]1CN([C@@H](C)CO)C(=O)Cc2cc(NC(=O)Cc3ccccc3)ccc2O[C@@H]1CN(C)Cc1ccc(Oc2ccccc2)cc1 15.7%, COC1=C/C(=C/c2c(N)n3nc(CC(=O)N4CCOCC4)sc3nc2=O)C=CC1=O 15.9%, CS(=O)(=O)Nc1ccc2c(c1)[C@H]1C[C@@H](CC(=O)NCCc3ccccc3)O[C@@H](CO)[C@H]1O2 21.9%, CN(C)CCCCCN(C)Cc1cc2ccccc2o1 36.8%, CN(C)c1ccc2c(c1)[C@H]1C[C@H](CC(=O)NCc3ccc(Cl)cc3)O[C@H](CO)[C@H]1O2 15.9%, COc1cccc(/C=N/Nc2ccc(S(=O)(=O)Nc3ccccc3C(=O)O)cc2[N+](=O)[O-])c1O 19%, COCC(=O)N(C)C[C@@H]1Oc2cc(C#CCC(C)C)ccc2S(=O)(=O)N([C@@H](C)CO)C[C@@H]1C 15.3%, CCOC(=O)c1c(-c2ccccc2)oc2ccc(OCC(N)=O)cc12 22.2%, C[C@@H]1CN([C@@H](C)CO)S(=O)(=O)c2ccc(/C=C/c3ccccc3)cc2O[C@@H]1CN(C)C(=O)Nc1cc(F)ccc1F 21.7%

inhibition, inactive:
C[C@H](CO)N1C[C@H](C)[C@@H](CN(C)S(=O)(=O)c2ccccc2F)Oc2ncc(C#Cc3ccccc3F)cc2C1=O 2.94%, C[C@@H]1CN([C@@H](C)CO)C(=O)c2cccc(NC(=O)CCCCCC(=O)Nc3ccccc3N)c2O[C@H]1CN(C)C(=O)Nc1ccccc1 -0.269%, O=C(C[C@H]1CC[C@H]2[C@@H](COC[C@@H](O)CN2C(=O)Nc2ccc(C(F)(F)F)cc2)O1)NC1Cc2ccccc2C1 -1.39%, Cc1scc(C(=O)NNC(=S)NCC(C)C)c1C -4.94%, O=C(O)CCCN1C(=O)C2C3c4ccccc4C(c4ccccc43)[C@@H]2C1=O (stereo partly drawn) -0.491%, COc1cccc(NC(=O)CN(C)CC(=O)Nc2ccc3c(c2)CCC3)c1 2.3%, O=C(NCC[C@@H]1CC[C@H](NC(=O)C2CC2)[C@H](CO)O1)c1cnccn1 1.79%, O=C(c1ccc(F)cc1)N1CC(=O)N2[C@@H](CO)[C@H](c3ccc(C4=CCCC4)cc3)[C@@H]2C1 -4.25%, CCOC(=O)c1c(NC(=O)C(C)Sc2c[nH]c3ccccc23)sc2c1CCC2 (stereo not drawn) 0.63%, COc1cccc(S(=O)(=O)N(C)C[C@H]2Oc3cc(C#CCN(C)C)ccc3S(=O)(=O)N([C@H](C)CO)C[C@H]2C)c1 2.32%, COc1ccc(-c2nc(N)ncc2-c2ccc(Cl)cc2)c(O)c1 -4.03%, CC(C)CN(C(=O)c1cccc(S(=O)(=O)N2CCCCC2)c1)C1CCS(=O)(=O)C1 (stereo not drawn) -1.89%, C[C@@H]1CN([C@@H](C)CO)C(=O)c2cc(-c3cncnc3)cnc2O[C@H]1CN(C)Cc1cncnc1 4.33%, CO[C@@H]1CC[C@H]2CCN(C)C(=O)[C@@H](C)CN(C)C(=O)c3cccc(C#N)c3OC[C@@H]1O2 -2.44%, CCS(=O)(=O)Nc1ccc2c(c1)C(=O)N(C)[C@H]1CC[C@@H](CC(=O)Nc3ccccc3)O[C@H]1CO2 2.87%, COCOCCn1cc(CN2CCS(=O)(=O)N(Cc3ccc(-c4ccccc4)cc3)C(CC(C)C)C2=O)nn1 (stereo not drawn) -0.714%, O=C(C[C@@H]1CC[C@H](NC(=O)Nc2ccc(F)cc2)[C@H](CO)O1)NCc1ccccn1 1.52%, O=C(Nc1cc(F)ccc1F)N[C@H]1CC[C@@H](CCn2cc(C3CCCC3)nn2)O[C@@H]1CO -0.428%, Cc1noc(C)c1S(=O)(=O)N(C)C[C@@H]1Oc2ccc(NC(=O)C3CC3)cc2CC(=O)N([C@@H](C)CO)C[C@@H]1C 1.59%, CC(=O)NCc1ccc(-c2csc(NC(=O)CCCc3nc4ccccc4c(=O)[nH]3)n2)cc1 -2.85%, COc1cc(/C=C2/C(=O)NN(c3cccc(Cl)c3)C2=O)cc(Br)c1O 9.45%, CO[C@@H]1CN(C)C(=O)c2cc(NC(=O)C3CC3)ccc2OC[C@H](C)N(CC2CC2)C[C@H]1C -3.23%, COc1ccc(CN(C)C[C@H]2OCCCC[C@@H](C)Oc3ccc(NS(=O)(=O)c4ccccc4)cc3C(=O)N([C@@H](C)CO)C[C@@H]2C)cc1 -2.94%, O=C1c2ccccc2NC(c2ccc(-c3cccc(Cl)c3)o2)N1O (stereo not drawn) 1.64%, CCC(=O)Nc1ccc2c(c1)C(=O)N(C)C[C@@H](OC)[C@H](C)CN(Cc1ccccc1C(=O)O)[C@@H](C)CO2 2.25%, O=C(N[C@@H]1CC[C@@H](CC(=O)N2CCc3ccccc3C2)O[C@H]1CO)C1CC1 3.34%, C[C@H](CO)N1C[C@H](C)[C@@H](CN(C)C(=O)Cc2ccncc2)Oc2ncc(C#CCN(C)C)cc2C1=O 6.32%, O=C(Cc1cccnc1)N[C@H]1CC[C@H](CCn2cc(-c3ccccc3F)nn2)O[C@H]1CO -1.27%, Cc1sc(NC(=O)c2ccc3ncsc3c2)c(C(N)=O)c1C -6.86%, COCC#Cc1ccc2c(c1)O[C@H](CN(C)C(=O)CN(C)C)[C@@H](C)CN([C@H](C)CO)S2(=O)=O 1.54%, Cc1cccc(-c2ccc([C@H]3[C@H](CO)N4CCCCN(S(=O)(=O)c5cn(C)cn5)C[C@@H]34)cc2)c1 -2.31%, COc1ccc(NC(=O)Nc2ccc3c(c2)C(=O)N([C@@H](C)CO)C[C@@H](C)[C@@H](CN(C)C(=O)CCCN(C)C)OCCCC[C@@H](C)O3)cc1 -2.34%, CCS(=O)(=O)N1CC(=O)N2[C@H](CO)[C@@H](c3ccc(C#Cc4cccc(F)c4)cc3)[C@@H]2C1 -0.525%, CN(C(=O)CSc1nncc2ccccc12)C1CCCCC1 1.3%, COc1cnc(SCc2ccc(Cl)c(Cl)c2)nc1Cl -1.51%, COc1ccccc1C(=O)NCc1nnc(SC(C)C(=O)Nc2nccs2)n1C (stereo not drawn) -2%, C[C@H]1CCCCO[C@H](CN(C)C(=O)Nc2ccccc2)[C@@H](C)CN([C@@H](C)CO)C(=O)c2cc(NC(=O)Nc3ccc4c(c3)OCO4)ccc2O1 11.6%, CCOC(=O)c1c(NC(=O)C2(C)Cc3ccccc3C(=O)O2)sc2c1CCCC2 (stereo not drawn) -3.61%, CCCC(=O)Nc1ccc2c(c1)C(=O)N(C)C[C@H](OC)[C@@H](C)CN(C(C)=O)[C@H](C)CO2 0.113%, COCC#Cc1cnc2c(c1)C(=O)N([C@H](C)CO)C[C@@H](C)[C@@H](CN(C)Cc1ccccc1F)O2 1.75%, CCCNC(=O)C[C@@H]1CC[C@H]2[C@H](COc3ccc(NC(=O)CCC)cc3C(=O)N2C)O1 -0.672%, O=C(C[C@@H]1CC[C@H]2[C@@H](COC[C@@H](O)CN2C(=O)Nc2ccc(F)cc2)O1)NCC1CC1 2.85%, C[C@@H]1CN([C@@H](C)CO)S(=O)(=O)c2ccc(/C=C/c3ccccc3)cc2O[C@H]1CN(C)C(=O)Nc1cc(F)ccc1F -3.9%, CN1C(=O)c2cc(NS(=O)(=O)c3ccc(Cl)cc3)ccc2OC[C@@H]2O[C@H](CC(=O)O)CC[C@@H]21 -0.474%, Cc1ccccc1C(=O)NCCN=C1NS(=O)(=O)c2ccccc21 1.57%, Cn1c(CC(=O)Nc2ccc(F)cc2)nnc1SCC(=O)NC1CCCCC1 0.115%, C[C@@H]1CN([C@H](C)CO)C(=O)c2cccc(NS(=O)(=O)c3ccc(F)cc3)c2O[C@@H]1CN(C)S(=O)(=O)c1ccccc1 3.68%, CCN(CC(=O)NCCc1ccccc1)S(=O)(=O)c1ccccc1 13.5%, COc1ccc2c3c(n(C)c2c1)[C@@H](CO)N(Cc1ccncc1)CC31CN(C(=O)C2CCC2)C1 2.18%, CC(=O)c1nc2ccccc2n1Cc1ccccc1 -2.51%, CN(C)CC(=O)Nc1ccc2c(c1)[C@H]1C[C@H](CC(=O)NCc3ccccc3)O[C@@H](CO)[C@H]1O2 -5.86%, Cc1ccc(S(=O)(=O)N(C)C[C@@H]2OCCCC[C@@H](C)Oc3ccc(NS(=O)(=O)c4ccccc4)cc3C(=O)N([C@H](C)CO)C[C@@H]2C)cc1 15%, CCCc1nnc(NC(=O)CCC(=O)N2CCN(S(=O)(=O)c3ccc(OC)cc3)CC2)s1 1.56%, O=C(C[C@H]1CC[C@H]2[C@@H](COC[C@@H](O)CN2C(=O)c2ccc3c(c2)OCO3)O1)NC1Cc2ccccc2C1 -1.48%, C[C@@H]1CN([C@H](C)CO)S(=O)(=O)c2ccc(C#CCN(C)C)cc2O[C@H]1CN(C)C(=O)CC1CC1 2.43%, COc1cccc(C#Cc2cnc3c(c2)C(=O)N([C@H](C)CO)C[C@@H](C)[C@@H](CN(C)C(=O)C2CCC2)O3)c1 0.234%, CC(C)NC(=O)N[C@H]1CC[C@@H](CCNC(=O)C2CCC2)O[C@@H]1CO -0.093%, C[C@@H]1CN([C@H](C)CO)C(=O)c2cccc(NC(=O)Nc3ccccc3)c2O[C@@H]1CN(C)C(=O)NC1CCCCC1 3.35%, CC(C)CC#Cc1ccc2c(c1)O[C@@H](CN(C)C(=O)c1ccccc1F)[C@H](C)CN([C@H](C)CO)S2(=O)=O 6.8%, COc1ccccc1NC(=O)N[C@H]1C=C[C@H](CC(=O)N[C@@H](C)c2ccccc2)O[C@H]1CO -1.94%, O=S(=O)(c1ccccc1)N1C[C@@H]2[C@H](c3ccccc31)[C@H](CO)N2Cc1ccccn1 1.34%, COCC(=O)Nc1ccc2c(c1)OC[C@H](C)N(C(=O)c1cnccn1)C[C@@H](C)[C@@H](OC)CN(C)C2=O 10.6%, CCCNC(=O)N1[C@H](CO)[C@@H]2c3ccccc3N(C(=O)C3CC3)C[C@@H]21 1.05%, COCC(=O)Nc1ccc2c(c1)C(=O)N(C)C[C@@H](OC)[C@H](C)CN(C(=O)c1cccnc1)[C@H](C)CO2 5.23%, CCCNC(=O)Nc1ccc2c(c1)OC[C@H](C)N(C(=O)C1CCC1)C[C@H](C)[C@@H](OC)CN(C)C2=O -2.08%, CN1CCN(C(=O)C[C@H]2CC[C@H]3[C@@H](COC[C@H](O)CN3C(=O)c3ccc(F)cc3)O2)CC1 1.19%, O=C(C1CCCCC1)N1CC2(C1)[C@H](c1ccccc1)[C@H](CO)N2CC1CCCC1 5.17%, C[C@H](CO)N1C[C@H](C)[C@@H](CN(C)Cc2cccnc2)Oc2cc(C3=CCCC3)ccc2S1(=O)=O 0.149%, C[C@@H]1CCCCO[C@@H](CN(C)Cc2ccc3c(c2)OCO3)[C@H](C)CN([C@@H](C)CO)C(=O)c2cc(NS(C)(=O)=O)ccc2O1 -3.83%, C[C@@H]1CN([C@H](C)CO)S(=O)(=O)c2ccc(C#CCC3CCCC3)cc2O[C@H]1CN(C)C(=O)CC1CC1 9.26%, Cc1c(C(=O)NCC2CCCO2)sc2nc(-c3ccccc3)cn12 (stereo not drawn) -9.93%, Cc1noc(C)c1S(=O)(=O)N(C)C[C@@H]1OCCCC[C@@H](C)Oc2ccc(NC(=O)c3ccccc3)cc2C(=O)N([C@H](C)CO)C[C@H]1C 0.24%
